Laboratory results taken from PubChem BioAssay (NCATS).
Records with an inconclusive call do not appear. Entries that show only a call come without a potency. The source made the active and inactive calls. The call rests on the fitted dose curve; in most records, active means well fitted cell-killing curve with a large enough effect; inconclusive means small, poorly fitted or top-dose-only effect, or effect the other way; inactive means no such curve, though single readings can be large or run the other way.
Potency means the concentration at half of the fitted maximal effect.

Assay: Cell Viability - LYMP2-004 (AID 966); further: nearly all actives have a fitted effect of over 65% in size
Details: LYMP2-004 lymphoblastoid cell viability, qHTS; series mostly up to 92.2 µM
Text: NIH Chemical Genomics Center [NCGC]
NIH Molecular Libraries Screening Centers Network [MLSCN]
National Institutes of Environmental Health Sciences [NIEHS]
National Toxicology Program [NTP]
We have developed a 1536-well cell-based assay for quantitative high throughput screening (qHTS) against a number of cell lines to determine in vitro cytotoxicity of small molecules. This particular assay uses a human lymphoblastoid cell line (LYMP2-004) purchased from Coriell Institute for Medical Research.
NCGC Assay Protocol Summary:
The CellTiter-Glo luminescent cell viability assay (Promega) is a homogeneous method to measure the number of viable cells in culture. The end point readout of this assay is based on quantitation of intracellular ATP, an indicator of metabolic activity, using the luciferase reaction. Luciferase catalyzes the oxidation of beetle Luciferin to oxyluciferin and light in the presence of ATP. The luminescent signal is proportional to amount of ATP present.
Using the CellTiter-Glo luminescent cell viability assay, the amount of cellular ATP was measured in the lymphoblastoid cell line with complete culture medium following compound treatment for 24 hours. The assay was performed in opaque white Kalypsys 1536-well plates. In the screen, tetraoctylammonium bromide was used as positive control. Library compounds were measured for their ability to cause acute toxicity in the cell line, as reflected by a decrease in intracellular ATP levels, in a concentration-dependent manner. […] AC50 values were determined from concentration-response data modeled with the standard Hill equation.
qHTS protocol for CellTiter Glo lymphoblastoid cellular assay
[Step] [Parameter] [Value] [Description]
1. Reagent; 5 uL; 2500 lymphoblastoid cells/well
2. Time; 5 hr; 37 C incubation
4. Controls; 23 nL; Tetraoctylammonium bromide 6.4pM to 92 uM
5. Time; 24 hr; 37 C incubation
6. Reagent; 5 uL; CellTiter Glo reagent
7. Time; 30 min; Room Temperature
8. Detection; Luminescence; Viewlux plate reader
Keywords: cell viability, cytotoxicity, lymphoblastoid cell line, luminescence, NTPHTS, NTPHTS_NCGC, NIEHS, DSSTox, MLSMR, MLSCN, NIH Roadmap, qHTS, NCGC
With `Nc1ncn([C@@H]2O[C@H](CO)[C@@H](O)[C@H]2O)c(=O)n1` the Potency was 12.6 µM (active). With `O=c1[nH]c(=O)n([C@H]2C[C@H](O)[C@@H](CO)O2)cc1Br` the Potency was “inactive”. For `Nc1nc(N)c2nc(-c3ccccc3)c(N)nc2n1`, the Potency was “inactive”. In the case of `CCCCOCCOCCOCc1cc2c(cc1CCC)OCO2`, the Potency is reported as “inactive”. In the case of `COc1cc(Cc2cnc(N)nc2N)cc(OC)c1OC`, the Potency is reported as “inactive”. For `CCCCNC(=O)NS(=O)(=O)c1ccc(C)cc1`, the Potency was “inactive”. With `NC(=Nc1ccccc1)Nc1ccccc1` the Potency was “inactive”. For `CN=C(NC#N)NCCSCc1nc[nH]c1C`, the Potency was “inactive”. With `COc1ccc(CN(CCN(C)C)c2ccccn2)cc1` the Potency was “inactive”. In the case of `NC(=O)N1c2ccccc2C=Cc2ccccc21`, the Potency is reported as “inactive”.
